Results filed as inconclusive are left out. Active and inactive are the calls of the source. Unless noted, calls come from the whole dose curve.
What was measured:
[1] = Nuclear factor erythroid 2-related factor 2/antioxidant responsive element (Nrf2/ARE) small molecule agonists: qHTS cell viability counter screen in human keratinocytes (AID 1919968; active = well fitted curve in the direction sought with a large enough effect in the repeat runs; an effect the other way counts as inactive or inconclusive; note: nearly all actives have a fitted effect of over 55% in size)
Method in brief: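 Seed 1,500 KeratinoSens cells per well, then incubate 5 h at 37 C/5% CO2. Add compounds in DMSO and incubate 23 h. Add CellTiter-Fluor, wait 1 h and read fluorescence.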

[2] = Nuclear factor erythroid 2-related factor 2/antioxidant responsive element (Nrf2/ARE) small molecule agonists: luciferase reporter gene qHTS assay in human keratinocytes (AID 1919969); note: nearly all actives have a fitted effect of over 35% in size
[3] = biological target: Gonadotropin-releasing hormone receptor (Homo sapiens) (UniProt P30968); test: Human gonadotropin-releasing hormone receptor (GnRHR) small molecule agonists, calcium flux assay in GnRHR-HEK293 cells (AID 1920063); note: nearly all actives have a fitted effect of over 35% in size
Gonadotropin-releasing hormone receptor (Homo sapiens), sequence (P30968 whole entry, looked up): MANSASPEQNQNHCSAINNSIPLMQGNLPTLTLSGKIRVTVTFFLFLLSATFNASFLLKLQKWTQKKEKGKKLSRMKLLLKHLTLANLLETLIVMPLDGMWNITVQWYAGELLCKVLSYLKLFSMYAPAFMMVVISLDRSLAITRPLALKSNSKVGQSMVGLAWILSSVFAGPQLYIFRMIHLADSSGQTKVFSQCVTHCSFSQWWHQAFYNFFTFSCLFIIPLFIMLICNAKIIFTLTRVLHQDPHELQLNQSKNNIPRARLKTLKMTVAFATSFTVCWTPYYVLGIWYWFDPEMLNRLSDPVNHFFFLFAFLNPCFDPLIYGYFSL
Method in brief: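 Cells: HEK293 stably expressing human GnRHR. Steps: overnight (18 h) culture, 1 h calcium dye loading at 37 C, compound addition, kinetic fluorescence read at 480/540 nm. Each compound tested at 15 concentrations in triplicate.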

[4] = biological target: KiSS-1 receptor (Homo sapiens) (UniProt Q969F8); test: Human kisspeptin (KISS1R) small molecule agonists, calcium flux assay in KISS1R-HEK293 cells (AID 1920064; active = well fitted curve in the direction sought with a large enough effect in the repeat runs; an effect the other way counts as inactive or inconclusive)
KiSS-1 receptor (Homo sapiens), sequence (Q969F8 whole entry, looked up): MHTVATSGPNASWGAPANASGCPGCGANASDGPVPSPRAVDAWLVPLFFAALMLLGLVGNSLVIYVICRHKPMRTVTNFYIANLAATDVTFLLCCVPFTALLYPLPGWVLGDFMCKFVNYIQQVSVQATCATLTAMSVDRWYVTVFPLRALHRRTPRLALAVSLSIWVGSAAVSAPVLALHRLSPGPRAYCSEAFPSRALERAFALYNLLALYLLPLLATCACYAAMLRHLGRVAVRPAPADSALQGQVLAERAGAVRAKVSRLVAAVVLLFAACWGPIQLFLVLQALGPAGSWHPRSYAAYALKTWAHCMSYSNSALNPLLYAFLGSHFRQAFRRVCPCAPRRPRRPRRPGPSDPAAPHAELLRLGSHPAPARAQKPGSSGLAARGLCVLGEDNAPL
Method in brief: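 Cells plated and incubated 18 h; dye added, 1 h at 37 C; compounds in DMSO pinned in; signal read at 480/540 nm every second for 3 min. Each compound tested at 15 concentrations in triplicate.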

[5] = p53 small molecule agonists, cell-based qHTS assay with human liver microsomes: qHTS cell viability counter screen (AID 1963579); note: nearly all actives have a fitted effect of over 45% in size
Method in brief: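 Cells carrying the p53 response-element beta-lactamase reporter are treated for 16 h at 37 C with test compounds in the presence of human liver microsomes and NADPH (both 0.5 mg/mL final); ATP-based CellTiter-Glo luminescence then reports viability.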

[6] = p53 small molecule agonists, cell-based qHTS assay with rat liver microsomes: qHTS cell viability counter screen (AID 1963580); note: nearly all actives have a fitted effect of over 45% in size
Method in brief: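 p53RE-bla HCT-116 cells (4,000/well) rested 5 h at 37 C, then given Tox21 compounds in DMSO with rat liver microsomes (0.5 mg/mL final) plus NADPH (0.5 mg/mL final) for 16 h at 37 C. Viability read by CellTiter-Glo luminescence after 30 min at room temperature.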

[7] = p53 small molecule agonists, cell-based qHTS assay (AID 1963582; active = well fitted activation curve with a large enough effect in the signal ratio in the repeat runs, not every such curve was filed as active; the % refers to the signal ratio)
Method in brief: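 Quantitative HTS in p53RE-bla cells: after a 5 h settling period, compounds delivered in DMSO were left on cells for 16 h at 37 C, and reporter induction was measured as fluorescence following 2 h substrate loading.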

[8] = biological target: 5-hydroxytryptamine receptor 2A (Homo sapiens) (UniProt P28223); test: 5-hydroxytryptamine receptor 2A (HTR2A) small molecule antagonists, cell-based qHTS assay (AID 1963586); note: nearly all actives have a fitted effect of over 45% in size
5-hydroxytryptamine receptor 2A (Homo sapiens), sequence (P28223 whole entry, looked up): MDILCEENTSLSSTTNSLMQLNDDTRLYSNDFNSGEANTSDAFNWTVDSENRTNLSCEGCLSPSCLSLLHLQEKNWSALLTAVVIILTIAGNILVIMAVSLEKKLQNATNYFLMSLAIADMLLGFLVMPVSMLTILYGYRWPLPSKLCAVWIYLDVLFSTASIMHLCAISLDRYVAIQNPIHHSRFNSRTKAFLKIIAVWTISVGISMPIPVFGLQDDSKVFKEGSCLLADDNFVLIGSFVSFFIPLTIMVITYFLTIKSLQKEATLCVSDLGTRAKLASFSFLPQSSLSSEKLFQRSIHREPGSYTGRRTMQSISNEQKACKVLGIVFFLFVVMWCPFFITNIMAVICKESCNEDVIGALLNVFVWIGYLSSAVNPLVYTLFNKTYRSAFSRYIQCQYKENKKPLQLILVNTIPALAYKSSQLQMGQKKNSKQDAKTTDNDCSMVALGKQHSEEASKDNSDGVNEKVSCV
Method in brief: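 Antagonist-mode intracellular calcium assay: DOI (4 nM) added after 5 min compound pre-incubation at room temperature to dye-loaded HTR2A-CHO cells. Fluorescence followed for 3 min, sampled every second.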

[9] = biological target: 5-hydroxytryptamine receptor 2A (Homo sapiens) (UniProt P28223); test: 5-hydroxytryptamine receptor 2A (HTR2A) small molecule agonists, cell-based qHTS assay (AID 1963587); note: nearly all actives have a fitted effect of over 30% in size
Method in brief: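 HTR2A-CHO cells, plated 18 h at 37 C/5% CO2, dye-loaded 1 h at 37 C; compounds in DMSO added by pin tool (agonist mode). Intracellular calcium flux read as kinetic fluorescence on FDSS over 2 min at 1 s intervals.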

[10] = biological target: Muscarinic acetylcholine receptor M1 (Homo sapiens) (UniProt P11229); test: Cholinergic receptor muscarinic 1 (CHRM1) small molecule antagonists, cell-based qHTS assay (AID 1963588); note: nearly all actives have a fitted effect of over 40% in size
Muscarinic acetylcholine receptor M1 (Homo sapiens), sequence (P11229 whole entry, looked up): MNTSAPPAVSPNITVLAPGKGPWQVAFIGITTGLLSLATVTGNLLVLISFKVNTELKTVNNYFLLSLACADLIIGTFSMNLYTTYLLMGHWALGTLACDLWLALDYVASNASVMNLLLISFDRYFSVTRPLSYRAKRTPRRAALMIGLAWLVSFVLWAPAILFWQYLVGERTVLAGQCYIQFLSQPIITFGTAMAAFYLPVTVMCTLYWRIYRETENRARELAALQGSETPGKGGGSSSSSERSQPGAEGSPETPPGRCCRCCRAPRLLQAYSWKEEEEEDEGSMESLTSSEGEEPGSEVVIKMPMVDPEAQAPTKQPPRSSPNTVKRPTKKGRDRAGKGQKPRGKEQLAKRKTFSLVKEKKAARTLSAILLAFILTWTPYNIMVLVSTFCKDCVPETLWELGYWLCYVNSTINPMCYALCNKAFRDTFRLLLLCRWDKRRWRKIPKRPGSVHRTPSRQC
Method in brief: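 CHRM1-CHO calcium-flux assay, antagonist mode. Cells were seeded 18 h, dye-loaded 1 h at 37 C and given compound for 5 min at RT, then acetylcholine was added at 50nM. FDSS fluorescence was read 3 min; 15 concentrations, three runs.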

[11] = biological target: Muscarinic acetylcholine receptor M1 (Homo sapiens) (UniProt P11229); test: Cholinergic receptor muscarinic 1 (CHRM1) small molecule agonists, cell-based qHTS assay (AID 1963589); note: nearly all actives have a fitted effect of over 35% in size
Method in brief: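 Agonist-mode qHTS in CHO cells stably carrying human muscarinic M1. Intracellular calcium is tracked by fluorescence every second after compound transfer; each compound runs at 15 concentrations in three independent runs.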

[12] = cAMP Responsive Elements (CRE) small molecule agonists, cell-based qHTS assay (AID 1963590)
Method in brief: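 Agonist mode qHTS in CRE-bla HEK 293T cells: compounds dosed from DMSO for 3 h at 37 C/5% CO2, followed by LiveBLAzer B/G FRET substrate for 2 h at room temperature.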

[13] = cAMP Responsive Elements (CRE) small molecule antagonists, cell-based qHTS assay (AID 1963591; active = well fitted inhibition curve with a large enough effect in the signal ratio in the repeat runs, not every such curve was filed as active; the % refers to the signal ratio)
Method in brief: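 Antagonist mode: test compounds are co-incubated with the adenylyl cyclase activator NKH477 (0.25 uM final) on CRE-bla HEK293T cells for 3 h at 37 °C, followed by LiveBLAzer substrate loading.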

[14] = biological target: Beta-2 adrenergic receptor (Homo sapiens) (UniProt P07550); test: Adrenergic beta2 receptor (ADRB2) small molecule antagonists, cell-based qHTS assay (AID 1963592); note: series mostly up to about 92 µM; nearly all actives have a fitted effect of over 50% in size
Beta-2 adrenergic receptor (Homo sapiens), sequence (P07550 whole entry, looked up): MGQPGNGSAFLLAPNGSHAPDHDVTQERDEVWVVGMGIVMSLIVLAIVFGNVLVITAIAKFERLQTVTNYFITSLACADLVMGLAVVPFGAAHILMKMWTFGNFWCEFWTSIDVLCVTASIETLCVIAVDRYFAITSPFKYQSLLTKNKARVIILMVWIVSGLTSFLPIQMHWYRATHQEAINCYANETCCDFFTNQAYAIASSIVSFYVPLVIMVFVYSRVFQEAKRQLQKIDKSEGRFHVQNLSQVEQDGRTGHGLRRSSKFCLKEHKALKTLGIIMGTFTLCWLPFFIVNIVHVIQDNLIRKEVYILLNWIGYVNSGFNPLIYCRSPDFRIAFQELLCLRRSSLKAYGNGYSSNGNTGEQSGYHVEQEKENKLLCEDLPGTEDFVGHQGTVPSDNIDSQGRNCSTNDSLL
Method in brief: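 Cells (CHO, stable ADRB2 overexpression) incubated 18-20hr at 37C; compounds added from DMSO; agonist mix (1nM isoproterenol, 100uM IBMX, 25uM Ro-20-1724) added; 0.5hr RT; d2-cAMP and anti-cAMP-cryptate added; 1hr RT; 665/615 nm read.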

[15] = biological target: Beta-2 adrenergic receptor (Homo sapiens) (UniProt P07550); test: Adrenergic beta2 receptor (ADRB2) small molecule agonists, cell-based qHTS assay (AID 1963593);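 note: CHO cells stably overexpressing human ADRB2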
Method in brief: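 CHO cells stably over-expressing ADRB2 were plated overnight at 37C, then dosed with compounds plus a stimulation mix containing 100uM IBMX and 25uM Ro-20-1724 for 0.5hr at room temperature. cAMP was measured by HTRF competition, 1hr.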

[16] = biological target: D(2) dopamine receptor (Homo sapiens) (UniProt P14416); test: Dopamine D2 receptor (DRD2) small molecule agonists, cell-based qHTS assay (AID 1963594); note: nearly all actives have a fitted effect of over 35% in size
D(2) dopamine receptor (Homo sapiens), sequence (P14416 whole entry, looked up): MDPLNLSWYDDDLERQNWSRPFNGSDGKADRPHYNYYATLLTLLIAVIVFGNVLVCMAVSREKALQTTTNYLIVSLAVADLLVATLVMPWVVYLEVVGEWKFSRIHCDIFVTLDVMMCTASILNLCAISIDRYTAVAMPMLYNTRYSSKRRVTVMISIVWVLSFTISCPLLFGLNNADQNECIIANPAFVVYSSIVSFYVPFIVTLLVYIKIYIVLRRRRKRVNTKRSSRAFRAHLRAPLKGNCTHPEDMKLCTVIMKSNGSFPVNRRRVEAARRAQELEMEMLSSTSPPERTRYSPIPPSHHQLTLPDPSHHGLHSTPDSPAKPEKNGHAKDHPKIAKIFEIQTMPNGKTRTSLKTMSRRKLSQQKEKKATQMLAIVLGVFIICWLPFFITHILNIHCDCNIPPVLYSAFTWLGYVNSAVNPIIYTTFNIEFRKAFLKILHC
Method in brief: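 HEK293 cells stably expressing DRD2 were cultured 24 h at 37 C, then given Ro20-1724 (0.1 mM final) and compounds for 10 min at room temperature. NKH477 (200nM) was then added for 30 min. cAMP was read by HTRF.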

[17] = biological target: D(2) dopamine receptor (Homo sapiens) (UniProt P14416); test: Dopamine D2 receptor (DRD2) small molecule antagonists, cell-based qHTS assay (AID 1963595; active = well fitted inhibition curve with a large enough effect in the signal ratio in the repeat runs, with a control signal flat; the % refers to the signal ratio)
Method in brief: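 HTRF cAMP read-out at 665 and 620 nm emission (340 nm excitation). Antagonist mode: compounds were tested against 12 nM quinpirole in DRD2-HEK293 cells, with 200 nM NKH477 raising cAMP and 0.1 mM Ro20-1724 blocking its breakdown.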

[18] = p53 small molecule agonists, cell-based qHTS assay with human liver microsomes (AID 1963577)
Method in brief: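 Compounds act here after metabolic activation: human liver microsomes and NADPH, both at 0.5 mg/mL final, were co-added to p53RE-bla cells. Incubation ran 16 h at 37 C, followed by LiveBLAzer detection.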

[19] = p53 small molecule agonists, cell-based qHTS assay with rat liver microsomes (AID 1963578)
Method in brief: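 Read-out is beta-lactamase reporter fluorescence (LiveBLAzer, 2 h, room temperature, dark) in p53RE-bla cells treated 16 h at 37 C with compound, rat liver microsomes and NADPH, both 0.5 mg/mL final.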

[20] = p53 small molecule agonists, cell-based qHTS assay: qHTS cell viability counter screen (AID 1963581); note: nearly all actives have a fitted effect of over 45% in size
Method in brief: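 Cells: HCT-116 with p53 response element-driven beta-lactamase. Treatment: 16 h, 37 C, compounds in DMSO. Read: CellTiter-Glo luminescence after 30 min RT.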

Measured: Potency

CNC(=O)O/N=C/C(C)(C)S(C)(=O)=O
not listed: [18] | [19] | [20]
inactive: all other assays above

CCCCCCCCCCOC(=O)c1ccccc1C(=O)OCCCCCCCCCC
not listed: [4]
inactive: all other assays above

C1CC2OC2CC1C1CO1 (configuration not stated)
not listed: [4] | [16]
inactive: all other assays above

CCN(CC)CCN1C(=O)CN=C(c2ccccc2F)c2cc(Cl)ccc21
not listed: [4] | [15] | [17]
inactive: all other assays above

O=[N+]([O-])c1cc(Cl)c(Cl)c(Cl)c1
not listed: [4] | [7] | [14] | [15] | [20]
inactive: all other assays above

CC(=O)C(Cl)Cl
not listed: [4] | [7]
inactive: all other assays above

Cc1ccccc1N
not listed: [4] | [16]
inactive: all other assays above
